Screening results deposited in PubChem BioAssay by Johns Hopkins Ion Channel Center.
KCNQ2 block – rat KCNQ2 potassium channel inhibitors, primary screen, cell-based, CHO-K1, FluxOR thallium flux, B-score; Potassium voltage-gated channel subfamily KQT member 2 (Rattus norvegicus), O88943; 20 min; stronger effect = lower value; B-score at 10 µM; 310,000 compounds, 1.1% hits; AID 2156, 2009;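 active = fluorescence ratio B-score at most minus 3 library SDs, with starting brightness B-score within 2 library SDs, cut at about -5.5 in these data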
KCNQ2 pot – potentiators of rat KCNQ2 potassium channel | Potassium voltage-gated channel subfamily KQT member 2 (Rattus norvegicus), O88943 | CHO-K1 KCNQ2, FluxOR thallium flux fluorescence; stronger effect = higher value | B-score at 10 µM | 310,000 compounds, 0.54% hits;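 active = fluorescence ratio B-score at least 3 SD of library B-scores, with initial fluorescence B-score within 3 of them, cut at about 5.3 in these data; same plate scores as AID 2156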;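 also: B-score of peak minus minimum over baseline fluorescence ratio after K+ and Tl+ stimulus; positive B-score means potentiation of KCNQ2 with more thallium influx and brighter signal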
Kir21 confirm – mouse Kir2.1 channel blockers, retest, confirmation, cell-based, FluxOR thallium flux, duplicate. 2,300 compounds, 41% hits. Tl flux remaining, % of negative control (stronger effect = lower value), % at 10 µM. Kir2.1-expressing cells, FluxOR thallium flux fluorescence; stronger effect = lower value. shares compounds with KCNQ2 pot;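 active = Primary-screen hit whose thallium flux fell at least 3 control SD below untreated wells in both duplicates, with normal baseline fluorescence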;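 also: 0% = blank wells without stimulus and 100% = stimulated no-compound controls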
HEK293 Tl flux – counter-screen for Kir2.1 inhibitors: effect in parental HEK293 cells | 2,300 compounds, 19% hits | FluxOR signal as % of negative control (100 = no effect), % at 10 µM | AID 2105 | shares compounds with KCNQ2 pot | FluxOR thallium flux fluorescence; 0% = unstimulated blank wells;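 active = dye signal at least 3 control SD above or below untreated wells in both duplicates, raw fluorescence within 3, either direction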;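 also: percent is based on the flux ratio of peak minus minimum fluorescence over baseline F0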
CHO-K1 ctr – nonspecific thallium flux increase in parental CHO-K1, confirmation, counter-screen for KCNQ2 potentiator project, cell-based, FluxOR thallium flux, duplicate; shares compounds with KCNQ2 pot; parental CHO-K1 cells, FluxOR thallium flux fluorescence; zero = vehicle mean+3SD, 100% = vehicle-minus-blank window; activity increase over 3SD of controls, % at 10 µM; 1,200 compounds, 43% hits;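 active = signal rise of at least 3 SD above the untreated control mean, in both duplicate wells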;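 also: counter screen of KCNQ2 potentiator hits so any rise reflects channel-independent effects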
KCNQ1 sel pot – human KCNQ1 channel potentiation off-target, confirmation, selectivity assay for KCNQ2 potentiator project, cell-based, CHO, FluxOR thallium flux; shares compounds with KCNQ2 pot; CHO KCNQ1 stable, FluxOR thallium flux fluorescence; beyond 3SD, as % of vehicle-control signal; activation over 3SD threshold, % at 10 µM; 1,200 compounds, 28% hits; AID 2283, 2010;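 active = fluorescence ratio rise of at least 3 SD of vehicle wells above their mean, in both replicate wells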;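 also: 0% = vehicle mean plus 3 SD and 100% = vehicle minus unstimulated blank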
Target sequence (P51787 whole entry, looked up): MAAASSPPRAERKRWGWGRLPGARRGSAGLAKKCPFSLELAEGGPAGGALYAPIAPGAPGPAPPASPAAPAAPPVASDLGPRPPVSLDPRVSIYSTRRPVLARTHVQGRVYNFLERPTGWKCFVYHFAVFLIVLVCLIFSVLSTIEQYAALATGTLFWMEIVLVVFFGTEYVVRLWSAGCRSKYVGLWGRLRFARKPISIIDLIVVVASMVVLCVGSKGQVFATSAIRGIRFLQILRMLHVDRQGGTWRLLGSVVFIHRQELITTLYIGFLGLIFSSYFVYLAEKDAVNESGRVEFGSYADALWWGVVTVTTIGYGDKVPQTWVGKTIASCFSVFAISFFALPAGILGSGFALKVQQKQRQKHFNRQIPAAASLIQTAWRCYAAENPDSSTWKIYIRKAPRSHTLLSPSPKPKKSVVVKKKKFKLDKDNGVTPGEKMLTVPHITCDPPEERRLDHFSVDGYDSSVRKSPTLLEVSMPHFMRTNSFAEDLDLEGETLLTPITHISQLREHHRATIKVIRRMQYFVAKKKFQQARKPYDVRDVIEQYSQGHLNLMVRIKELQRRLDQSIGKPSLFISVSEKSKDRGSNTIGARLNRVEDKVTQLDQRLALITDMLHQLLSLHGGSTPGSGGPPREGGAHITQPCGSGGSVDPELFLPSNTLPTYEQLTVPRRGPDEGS
KCNQ2 pot confirm – rat KCNQ2 channel potentiators, confirmation, cell-based, CHO, FluxOR thallium flux, duplicate; CHO-KCNQ2 cells, FluxOR thallium flux fluorescence; AID 2287, 2010; potentiation, less the hit threshold, % at 10 µM; shares compounds with KCNQ2 pot; 1,200 compounds, 68% hits;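 active = fluorescence ratio rising 3 SD or more over the vehicle control mean in both replicates, plus primary screen hit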;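 also: peak minus minimum thallium fluorescence divided by baseline after K/Tl stimulus; 0% = vehicle mean plus 3 SD and 100% = vehicle minus unstimulated blank difference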
Kir2-1 sel – mouse Kir2.1 channel activation off-target, confirmation, selectivity assay for KCNQ2 potentiator project, cell-based, HEK293, FluxOR thallium flux; AID 2345, 2010; 1,200 compounds, 2% hits; shares compounds with KCNQ2 pot; activity over 3SD threshold, % at 10 µM; HEK293 Kir2.1, FluxOR thallium flux fluorescence;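 active = fluorescence ratio rise of at least 3 SD above the vehicle-control mean, seen in both replicates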;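 also: 0% = vehicle mean plus 3 SD and 100% = vehicle minus no-stimulus blank window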
KCNQ2 W236L pot – potentiators of retigabine-insensitive KCNQ2 W236L, mechanism study for KCNQ2 potentiator project, cell-based, rat KCNQ2 W236L, CHO, automated patch clamp; shares compounds with KCNQ2 pot; automated patch clamp current; current increase over 3SD of negative controls (%), stronger effect = higher value, % at 25 µM; 940 compounds, 10% hits; AID 2558, 2010;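 active = current increase at least 3 SD of the untreated controls above them in both duplicate recordings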
The depositor's hits bear a star. Hits are enriched below; roughly 1.6% of the tested compounds scored in any of these assays.

Screening Cc1ccc(NC(=O)NNC(=O)C2CC(c3cccs3)=NO2)cc1 (centres undefined) returned KCNQ2 block inactive and KCNQ2 pot 1.2.
Screening Cc1c(/C(O)=C2/C(=O)C(=O)N(CCN3CCOCC3)C2c2ccccn2)cnn1-c1ccccc1 (centres undefined) returned KCNQ2 block inactive.
For CCOc1ccc(CN(C)CC(=O)NCc2ccc(F)cc2)cc1 the results were KCNQ2 block inactive.
O=C(Nc1ccccc1F)Nc1cc(S(=O)(=O)N2CCOCC2)ccc1N1CCCC1 was read as KCNQ2 block inactive and KCNQ2 pot 0.12.
`CCOc1ccc(-n2cc(-c3ccccc3)c3c(=S)nc[nH]c32)cc1` gave KCNQ2 block inactive, KCNQ2 pot 6.9*, Kir21 confirm inactive, HEK293 Tl flux 148%*, CHO-K1 ctr 11*, KCNQ1 sel pot -16, KCNQ2 pot confirm 0.0*, Kir2-1 sel -27 and KCNQ2 W236L pot inactive.
For C[C@H]1[C@H](C)CC[C@]2(C(=O)O)CC[C@]3(C)C(=CC[C@@H]4[C@@]5(C)C[C@@H](O)[C@H](O)C(C)(C)[C@@H]5CC[C@]43C)[C@H]12 the results were KCNQ2 block inactive and KCNQ2 pot 0.58.
Cc1ccc(S(=O)(=O)N(C)c2ccc(C(=O)NCc3ccccc3F)cc2)cc1 was read as KCNQ2 block inactive and KCNQ2 pot 1.7.
`CC(C)[C@@H](C(=O)N1CCNCC1)n1cc(CCO)nn1` gave KCNQ2 block inactive and KCNQ2 pot 0.69.
`Cc1ccsc1C(=O)N1CC=C(c2ccccc2)CC1` gave KCNQ2 block inactive.
CN1CCN(CC(O)(c2ccc(Cl)cc2)c2ccc(Cl)cc2)CC1 was read as KCNQ2 block inactive, Kir21 confirm 50%* and HEK293 Tl flux inactive.
For Clc1ccccc1N1CCN(Cc2c[nH]c3ccccc23)CC1 the results were KCNQ2 block inactive.
`COc1ccccc1N1CCN(C(=O)CSc2nc(-c3ccco3)cc(C(F)(F)F)n2)CC1` gave KCNQ2 block inactive, KCNQ2 pot 12*, Kir21 confirm inactive, HEK293 Tl flux inactive, CHO-K1 ctr 16*, KCNQ1 sel pot 13*, KCNQ2 pot confirm 11*, Kir2-1 sel -27 and KCNQ2 W236L pot inactive.
Screening O=C(NCc1cccnc1)Nc1ccc(Cl)cc1Cl returned KCNQ2 block inactive.
For CCN(CC)c1ccc(/C=C/c2ccc3ccc(OC)cc3[n+]2CC)cc1 the results were KCNQ2 block -7.6*, KCNQ2 pot -7.6, Kir21 confirm inactive and HEK293 Tl flux inactive.
Oc1ccccc1CN1CCN(C(O)(c2ccccc2)c2ccccc2)CC1 was read as KCNQ2 block inactive, Kir21 confirm 66%* and HEK293 Tl flux inactive.
Screening Cc1ccc(S(=O)(=O)Oc2ccccc2/C=N/N=C(N)N)cc1 returned KCNQ2 block inactive, Kir21 confirm 46%* and HEK293 Tl flux inactive.
For Cc1nn(CC(=O)N2CCCC2)c(=O)c2cc3cc(F)ccc3n12 the results were KCNQ2 block inactive and KCNQ2 pot 2.1.
`c1ccc(-c2cncn2-c2ccccc2)cc1` gave KCNQ2 block inactive.
For COc1ccc(NS(=O)(=O)c2cccc(C(=O)NNC(=O)c3ccccc3OC)c2)cc1 the results were KCNQ2 block inactive and KCNQ2 pot 1.6.
Screening CCN1CCN(S(=O)(=O)c2ccc(Cl)c(C(=O)Nc3ccccc3N3CCOCC3)c2)CC1 returned KCNQ2 block inactive.
Cc1ccc(C(C)NC(=O)c2ccc3c(c2)OCO3)cc1C (centres undefined) was read as KCNQ2 block inactive, KCNQ2 pot 10*, Kir21 confirm inactive, HEK293 Tl flux inactive, CHO-K1 ctr -17, KCNQ1 sel pot -2, KCNQ2 pot confirm 52*, Kir2-1 sel -32 and KCNQ2 W236L pot inactive.
Screening Cc1ccc(N2NC(=O)/C(=C\c3cc4c(cc3[N+](=O)[O-])OCO4)C2=O)cc1C returned KCNQ2 block inactive, Kir21 confirm 76%* and HEK293 Tl flux inactive.
`c1ccc(COc2ccccc2CNC2CCCC2)cc1` gave KCNQ2 block inactive and KCNQ2 pot 2.2.
CCOc1cc(CNc2ccc(N(C)C)cc2)cc(Br)c1OCC(=O)NC(C)(C)C was read as KCNQ2 block inactive.
For CC(C)CN(CC(C)C)C(=O)Nc1ccccc1F the results were KCNQ2 block inactive and KCNQ2 pot 1.4.
Cc1snnc1C(=O)NC(=S)Nc1ccccc1 was read as KCNQ2 block inactive, KCNQ2 pot 6*, Kir21 confirm inactive, HEK293 Tl flux 239%*, CHO-K1 ctr -22, KCNQ1 sel pot -14, KCNQ2 pot confirm 34*, Kir2-1 sel -17 and KCNQ2 W236L pot inactive.
For N#C/C(=C\c1cc(Cl)ccc1O)C(=O)NC1CCCCC1 the results were KCNQ2 block inactive.
For C=C(C)c1cccc(C(C)(C)NC(=O)Nc2cc(C)ccc2OC)c1 the results were KCNQ2 block inactive and KCNQ2 pot 1.9.
Screening CCCCCc1cc(O)c2c(C)cc(=O)oc2c1 returned KCNQ2 block inactive and KCNQ2 pot 0.22.
